In the supplement of paper PMC6555819 one finds PBM binding z-score data, which are given here for six sequences.

Experiment in all cases: PBM binding z-score (relative to random genomic background probes); higher = stronger binding; sequences stand for … in GC…GCGATTGACAGCGTAGAATGAAGG
Assay [1] relates to FXR:RXRa (NR concentration 270 nM, RXRa partner concentration 90 nM). In outline:
(§1)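 Probes were double-stranded and carried 34-nt variable regions with direct-repeat seeds, single-nucleotide variants, half-site ablations and random human genomic background sequences, printed on custom Agilent 4×180K protein-binding microarrays. Arrays were incubated 1 h with ligand-free nuclear receptor dimers in PBS pH 7.4, 2% milk, 0.02% Triton X-100, 1 mM DTT, 0.2 mg/mL BSA and 0.4 mg/ml salmon testes DNA. Antibodies against each partner (one per run) detected binding, and scanned fluorescence was regression-normalized. Binding z-scores use the random background probes as reference.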

Assay [2] concerns LXRa:RXRa (NR concentration 270 nM, RXRa partner concentration 90 nM). In outline: as §1
Assay [3] has as its system LXRa homodimer (NR concentration 270 nM). An outline of the steps: as §1
The subject of assay [4] is LXRb:RXRa (NR concentration 270 nM, RXRa partner concentration 90 nM). In outline: as §1
Assay [5] relates to LXRb homodimer (NR concentration 270 nM). In outline:
as §1

Assay [6] relates to PPARa:RXRa (NR concentration 270 nM, RXRa partner concentration 90 nM). An outline of the steps:
as §1

For assay [7], the system named is PPARg:RXRa (NR concentration 180 nM, RXRa partner concentration 90 nM). In outline:
as §1

Assay [8] deals with PPARg:RXRa 270nM:90nM, anti-RXR (NR concentration 270 nM, RXRa partner concentration 90 nM). An outline of the steps: as §1
For assay [9], the system named is PPARg:RXRa 30nM:10nM, anti-RXR (NR concentration 30 nM, RXRa partner concentration 10 nM). An outline of the steps: as §1
The subject of assay [10] is PPARg:RXRa 90nM:30nM, anti-RXR (NR concentration 90 nM, RXRa partner concentration 30 nM). In outline: as §1
The subject of assay [11] is PPARg:RXRa DBDmut IVT, anti-RXR (DBD mutation: RXRa K156A/R161A, NR concentration 270 nM, RXRa partner concentration 90 nM). In outline:
as §1

The test system of assay [12] is PPARg:RXRa IVT, anti-PPARg (NR concentration 270 nM, RXRa partner concentration 90 nM). An outline of the steps: as §1
In assay [13] the test system is PPARg DBDmut:RXRa IVT, anti-PPARg (DBD mutation: PPARg1 K132A/R137A, NR concentration 270 nM, RXRa partner concentration 90 nM). An outline of the steps:
as §1

The subject of assay [14] is PPARg DBDmut IVT, anti-PPARg (DBD mutation: PPARg1 K132A/R137A, NR concentration 270 nM). In outline: as §1
The subject of assay [15] is PPARg homodimer (NR concentration 180 nM). In outline:
as §1

Assay [16] relates to PXR:RXRa (NR concentration 270 nM, RXRa partner concentration 90 nM). In outline: as §1
Assay [17] concerns PXR homodimer (NR concentration 270 nM). An outline of the steps:
as §1

The subject of assay [18] is RARa:RXR (NR concentration 270 nM, RXRa partner concentration 90 nM). In outline: as §1
Assay [19] has as its system RARa homodimer (NR concentration 270 nM). An outline of the steps: as §1
Assay [20] concerns RARb:RXRa (NR concentration 270 nM, RXRa partner concentration 90 nM). In outline:
as §1

AGTCAAAGTTCAGAACGAGGTAACGTAAAGCACG: the PBM binding z-score worked out at 4.06 in [1]; 3.73 in [2]; 1.34 in [3]; 1.78 in [4]; 0.533 in [5]; 3.26 in assay [6]. For the same sequence, the PBM binding z-score in assay [7] came out at 4.48; in [8], 4.72; in [9], 1.77; in [10] it was 4.12; in [11], 0.0651; in assay [12], 2.1. For the same sequence, the PBM binding z-score was 0.709 in assay [13]; 0.236 in [14]; 1.58 in assay [15]; 3.14 in assay [16]; 1.5 in assay [17]; 2.94 in [18]. In addition, the results for the PBM binding z-score in assay [19] and in assay [20] were 0.271 and 4.01, respectively.

As to TAGCCTGGGTCATGCGGGCCAGTATAGTGTCGGC, the PBM binding z-score in [1] was 3.19; in assay [2], 1.79; in assay [3] it was -0.665; in assay [4], 1.03; in [5] it was -0.444; in [6], 3.4. In addition, the PBM binding z-score in assay [7] came out at 2.12; in [8], 2.48; in assay [9] it was 0.16; in assay [10], 1.54; in assay [11] it was 0.519; in assay [12], 2.76. Further, the PBM binding z-score is -0.229 in assay [13]; 0.545 in [14]; 0.758 in assay [15]; 1.64 in assay [16]; -0.615 in [17]; 2.42 in [18]. Further, the PBM binding z-score is -0.605 in assay [19] and 3.18 in assay [20].

With CCTTACGGGTCACGAGGCTATAGCACGACGAGCG, the PBM binding z-score in [1] is 6.52; in assay [2] it was 3.97; in assay [3], 0.0117; in assay [4], 3.26; in assay [5] it was -0.222; in assay [6], 5.83. The PBM binding z-score in [7] turned out to be 6.52; in assay [8], 5.91; in assay [9] it was 2.64; in assay [10], 4.4; in assay [11], 3.61; in [12], 4.78. For the same sequence, the PBM binding z-score in assay [13] was 0.556; in assay [14], -0.248; in [15], 1.81; in assay [16], 3.26; in [17], -0.243; in assay [18], 4.45. The PBM binding z-score in [19] was found to be 0.264; in assay [20] it was 4.23.

Take TCATATAGGTAAACAGGTGAAAGCCCGTAAGTTA: the PBM binding z-score is 0.95 in assay [1]; 1.13 in assay [2]; 0.0822 in assay [3]; 0.763 in assay [4]; -0.22 in [5]; 2.4 in assay [6]. The PBM binding z-score in assay [7] worked out at 2.7; in assay [8], 3.37; in assay [9], 3.79; in assay [10], 3.69; in assay [11], 4.79; in assay [12] it was 4.53. In addition, the PBM binding z-score was found to be 1.26 in assay [13]; 0.658 in assay [14]; 0.824 in assay [15]; 0.744 in [16]; 0.0524 in assay [17]; 1.07 in assay [18]. Moreover, the PBM binding z-score in [19] is 1.58; in [20], 0.738.

On to CCTGCTAGGTCAATGGTTAGCTAAAGCAGCTCGC, for which the PBM binding z-score in assay [1] was 2.78; in [2], 1.76; in assay [3] it was -0.418; in assay [4] it was 1.44; in [5], -0.3; in [6], 2.63. The PBM binding z-score in [7] is 3.33; in assay [8] it was 3.77; in assay [9] it was 1.16; in assay [10], 3.2; in assay [11], 4.4; in assay [12], 3.57. The PBM binding z-score was -0.722 in assay [13]; -1.05 in [14]; 0.942 in assay [15]; 0.745 in [16]; -0.456 in assay [17]; 1.29 in assay [18]. Further, the PBM binding z-score in assay [19] is -0.0432; in assay [20] it was 3.74.

Take GCTTTTAGTTGAAAGGGCAACCGAATGATTCTCG: the PBM binding z-score in [1] was 0.288; in assay [2] it was 0.561; in assay [3] it was -0.0833; in assay [4] it was 0.53; in assay [5], 0.106; in assay [6], 2.2. For the same sequence, the PBM binding z-score in assay [7] was 2.24; in assay [8], 4.03; in [9] it was 1.85; in assay [10], 3.97; in assay [11] it was 0.524; in assay [12], 0.732. Moreover, the PBM binding z-score was 0.316 in assay [13]; 0.582 in assay [14]; 0.658 in assay [15]; 0.695 in assay [16]; -0.255 in [17]; 0.953 in assay [18]. Further, the PBM binding z-score in assay [19] is -0.0621; in assay [20], 2.16.
